FMDV inh = antivirals against foot and mouth disease virus | FMDV antiviral cell-based qHTS | Potency, µM (highest dose often 57.9 µM), for the others: at the highest dose activity change, negative = inhibition, actives largely listed as inhibitors | actives 1.2% (n = 410,000) | AID 1159524; calls by dose curve; tested in HEK293T cells; also: read-out not given here; potency is read from the fitted curve at half-maximal effect; nearly all actives have a fitted effect of over 45% in size
HCV inhibitor = blocks hepatitis C virus; Huh7.5.1 HCVcc-Cre infection, luciferase reporter, 44 h; Potency, µM (highest dose often 41.8 µM), inactives show at the highest dose activity change, negative = inhibition, most hits filed as inhibitors; actives 3.4% (n = 340,000); active = well fitted inhibition curve with a large enough effect; inconclusive = small, poorly fitted or top-dose-only effect, or another doubt; inactive = no such curve, though single readings can be large or run the other way; also: potency is read from the fitted curve at half-maximal effect
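Luciferase read-out (15 sec integration) after a 15 min room-temperature substrate step quantifies HCVcc-Cre infection. Cells, 1,000 per well, had compound added 4 h post-plating, then virus at ~0.5 moi, and were cultured 44 h.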
HCMV inh = blocks human cytomegalovirus replication; HFF cells, HCMV-luciferase reporter, 72 h; hits give low values; activity change, negative = inhibition, % at 57.5 µM; actives 4.5% (n = 410,000); AID 1259415; in the data active = activity change below about -60%; inconclusive = no clear call, values can overlap the other calls; inactive = above about -39%
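Compounds were evaluated in HFFs infected with an HCMV luciferase reporter virus (MOI 1 PFU/cell). Luciferase in lysates collected 72 h post infection served as the replication measure.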
Lassa entry inh = inhibitors of Lassa virus binding or cell entry; Potency, µM (series often up to 37.9 µM), for inactives: top-dose activity change, negative = inhibition, usual class: inhibitors; actives 1.2% (n = 300,000); Lassa virus pseudotype entry inhibition, cell reporter; AID 540256; calls by dose curve; tested in HEK293 cells; also: potency is read from the fitted curve at half-maximal effect; nearly all actives have a fitted effect of over 50% in size
MARV entry inh = Marburg virus entry inhibition; Marburg virus pseudotyped entry inhibition, cell reporter; Potency, µM (titrated, usually from 37.8 µM), without a hit: at the highest dose activity change, negative = inhibition, hits mostly inhibitors; actives 1.8% (n = 300,000); calls by dose curve; tested in HEK293 cells; also: potency is read from the fitted curve at half-maximal effect
* marks the source's active call; other numbers are inactive results; ? = inconclusive; . = no result given; [ ] = remark or other dose. Only some compounds are listed: those with a hit (about 7.9% of all), similar ones and a draw of the others. % is scaled to controls: 0 for no effect and ±100 for the full control effect.

SMILES | FMDV inh | HCV inhibitor | HCMV inh | Lassa entry inh | MARV entry inh
CC(C)(C)NCC(O)(c1ccc(Cl)cc1)c1ccc(Cl)cc1 | -23.8% | ? | . | ? | 3.16µM*
O=S(=O)(c1cccs1)N1CCN(CC(O)COC2CCCc3ccccc32)CC1 (stereo not given) | ? | -7.2% | 7.6 | -22.5% | -9.1%
c1csc(-c2nc3ccccc3[nH]2)c1 | 35.0% | -8.6% | 97.4 | -8.5% | -6.3%
COc1cc2nc(SCc3ccc(Cl)cc3)n3nc(CCn4nc(C)cc4C)nc3c2cc1OC | 7.3% | . | 9.9 | ? | 10.3%[46.1 µM]
O=C(c1cccc(-c2ccco2)c1)N1CCCC(N2CCN(c3ccc(F)cc3)CC2)C1 (stereo not given) | 35.5µM* | ? | . | ? | -31.4%
CCC(NC(=O)C1(C)CC1(Br)Br)c1ccc(C)cc1 (stereo not given) | -20.1% | 10.0% | -72.2* | 0.4% | -6.8%
Cc1ccc2cc3cc(C(=O)Nc4ccc(F)cc4Cl)oc3nc2c1 | -2.9% | . | -22.3 | 0.1%[46.1 µM] | .
CCOc1ccccc1-n1c(SCC(=O)Nc2ccccc2C(=O)O)nc2ccccc2c1=O | ? | 22.7% | -80.7* | -16.5%[46.1 µM] | ?
CCOc1ccccc1/C=N/OCC(=O)NCc1ccc(F)cc1 | -18.7% | 3.98µM* | -22.7 | . | -15.5%[46.1 µM]
O=C1NC(=S)S/C1=C\C=C\c1ccc([N+](=O)[O-])o1 | ? | ? | -99.8* | ? | ?
Cc1ccc(NS(=O)(=O)c2ccc(OCC(=O)NCc3cccnc3)cc2)cc1 | 0.0% | 3.3% | -7.2 | ? | -3.2%
COc1ccc(CCNC(=O)[C@H](C)N2C(=O)N3CCc4c([nH]c5ccccc45)[C@@]3(C)C2=O)cc1 | ? | 4.47µM* | 17.7 | . | .
CCCC[C@@H]1C[C@H]1C(=O)Nc1ccc(OC)c(OC)c1 | . | . | . | . | 1.4%
CCC(C)n1c(SCC(=O)Nc2cc(C)on2)nc2ccccc2c1=O (stereo not given) | -23.2% | ? | -6.3 | -11.9% | 3.98µM*
CCn1c(/C=C/c2ccccc2)nc2ccccc21 | 0.5% | 7.94µM* | 63.0 | ? | ?
COc1ccc(C(=O)/C=C/C(=O)N(Cc2ccc3c(c2)OCO3)C(C(=O)NC2CCCCC2)c2ccncc2)c(O)c1 (stereo not given) | -10.2% | ? | ? | ? | ?
CCc1ccc(C(O)c2ncc(-c3ccc4ccccc4c3)[nH]2)cc1 (stereo not given) | 41.0% | . | 103.7 | . | .
CCC[C@H]1CN(Cc2cccnc2)C(=O)[C@H]1CC(=O)Nc1ccc(Br)cc1 | . | . | . | 6.1%[46.1 µM] | .
CCCCCn1c(=O)[nH]c2cc(C(=O)NCc3ccccc3)ccc2c1=O | 0.4% | . | -22.8 | 2.3%[46.1 µM] | -3.5%[46.1 µM]
COc1cc(NC(=O)Cn2ccc3ccccc3c2=O)cc(OC)c1OC | -12.1% | . | -13.6 | -15.9%[46.1 µM] | 6.5%[46.1 µM]
Cc1nnc(NC(=O)c2nn(CC(C)C)c(=O)c3ccccc23)s1 | -18.2% | 13.3% | -19.6 | 19.8% | -28.6%[46.1 µM]
CC(=O)CCc1oc2ccc(C)cc2c1-c1ccccc1 | -18.3% | -12.3% | 53.4 | 3.98µM* | 0.9%
COc1ccc(CCN2CCC(CNC(=O)c3cnn(-c4cccc(Cl)c4)c3C3CCN(C(=O)OC(C)(C)C)CC3)CC2)cc1 | -6.0% | . | -100.9* | -23.7%[46.1 µM] | .
COc1cc(CNC(=O)c2ccc3c(c2)c(C)c(C)n3Cc2cccc(C)c2)cc(OC)c1OC | 0.0% | . | -86.7* | 3.2%[46.1 µM] | .
CS(=O)(=O)N(CC(=O)N1CCCCC1)c1cccc(F)c1 | 36.6% | 1.0% | -31.2 | 6.5%[46.1 µM] | -19.0%[46.1 µM]
SMILES | FMDV inh | HCV inhibitor | HCMV inh | Lassa entry inh | MARV entry inh
CC12CCC(=O)C=C1CCC1C2C(O)CC2(C)C1CCC21OCC1=O (stereo not given) | -5.3% | 18.5% | -91.9* | 9.7%[46.1 µM] | ?
CC(CN(C)C)CN1c2ccccc2CCc2ccccc21 (stereo not given) | ? | -3.8% | ? | ? | 13µM*
CC(C)Cn1c(SCC(=O)N2CCN(S(=O)(=O)c3ccccc3)CC2)nc2ccccc21 | . | ? | -68.1* | -12.3% | ?
O=C(c1cc2nc(-c3ccccc3)cc(C(F)(F)F)n2n1)N1CCN2CCCC2C1 (stereo not given) | -23.0% | 8.91µM* | -35.5 | ? | 3.2%[46.1 µM]
N#Cc1sc2nc3c(c(-c4ccco4)c2c1N)CCCC3 | ? | 7.94µM* | ? | -12.9% | ?
OCCN1CCN(c2nc(NCc3ccco3)c3ccccc3n2)CC1 | 19.6% | ? | -33.3 | -15.9% | -26.7%
Cc1ccc(CSc2nc3cccnc3n2Cc2nc(-c3ccccc3F)oc2C)cc1 | 3.2% | . | 4.3 | ? | .
COc1ccc(C(=O)C2CCN(C(=S)NCCc3ccc(OC)c(OC)c3)CC2)cc1 | -24.2% | ? | ? | ? | ?
CCc1nc(-c2ccc(C)c(S(=O)(=O)N3CCN(c4ccc(C(C)=O)cc4)CC3)c2)no1 | -29.3% | . | -22.4 | ? | .
COc1ccc(C(=O)Nc2ccc(S(=O)(=O)N3CCCCC3C)cc2)c(OC)c1OC (stereo not given) | . | 11.2µM* | -28.2 | ? | ?
COc1ccc(C(NC(C)=O)c2cc(Cl)c3cccnc3c2O)cc1OC (stereo not given) | -16.7% | 2µM* | -99.8* | 2.82µM* | ?
Cc1nn2cc(-c3ccc(N)cc3)nc2s1 | 28.6% | 3.4% | 14.7 | ? | -9.9%
O=C(CSc1ccccc1)N1CCCC(N2CCN(c3cccc(Cl)c3)CC2)C1 (stereo not given) | . | . | -25.6 | . | .
CC1(c2ccccc2)NC(=O)N(CC(=O)NCCC2=CCCCC2)C1=O (stereo not given) | 8.4% | -4.1% | -69.3* | 21.0% | 12.6%
COCCCn1c(=N)c(C(=O)NCC2CCCO2)cc2c(=O)n3cccc(C)c3nc21 (stereo not given) | -25.1% | -1.7% | -26.8 | 0.3% | ?
C=CCOC(=O)C1=C(C)NC(C)=C(C(=O)OCC=C)C1c1cn(-c2ccccc2)nc1-c1ccco1 | 6.2% | 10.7% | -34.0 | -5.4% | ?
CCS(=O)(=O)c1ccc(N=Nc2ccc(O)c3ncccc23)c(OC)c1 | ? | ? | -92.1* | ? | ?
CCOC(=O)CCNCc1ccc(F)cc1 | -13.4% | 0.0% | -4.7 | 16.2% | 4.5%
CCCc1cc(C(=O)Nc2ccc(C(=O)c3ccccc3)cc2)n(C)n1 | ? | 15.8µM* | -40.0 | . | .
O=C(CCCC(=O)N(c1ccc2c(c1)OCCO2)C(C(=O)NC1CCCCC1)c1ccc(F)cc1)Nc1ccccn1 (stereo not given) | . | -4.9% | -68.4* | 1.7% | ?

Screening data (PubChem BioAssay)
